# ADAM10 inh: inhibitors of human ADAM10. recombinant ADAM10, EDANS/DABCYL FRET peptide cleavage, 3 h. inhibition, % at 7 µM. 370,000 compounds, 0.62% hits. AID 720582;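 active = inhibition above a per-campaign cutoff equal to the mean of compounds falling between control-based bounds plus 3 SD, cut at about 20% in these data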;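 also: 0% = DMSO wells while the 100% control is not disclosed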
# Target sequence (O14672 214-748 limits assumed): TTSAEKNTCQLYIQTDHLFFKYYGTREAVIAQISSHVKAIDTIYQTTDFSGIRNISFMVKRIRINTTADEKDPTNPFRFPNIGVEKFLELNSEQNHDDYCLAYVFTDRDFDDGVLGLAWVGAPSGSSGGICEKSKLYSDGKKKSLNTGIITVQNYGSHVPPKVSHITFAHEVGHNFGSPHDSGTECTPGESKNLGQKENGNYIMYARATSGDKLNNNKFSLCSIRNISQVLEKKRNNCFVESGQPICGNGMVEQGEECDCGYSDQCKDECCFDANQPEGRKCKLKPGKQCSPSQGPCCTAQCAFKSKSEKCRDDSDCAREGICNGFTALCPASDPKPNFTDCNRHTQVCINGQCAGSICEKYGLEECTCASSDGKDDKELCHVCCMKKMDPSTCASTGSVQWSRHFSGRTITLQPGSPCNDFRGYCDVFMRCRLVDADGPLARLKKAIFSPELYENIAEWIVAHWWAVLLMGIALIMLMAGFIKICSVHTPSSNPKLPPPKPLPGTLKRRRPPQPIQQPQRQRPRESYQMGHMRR
# ADAM17 inh: ADAM17 inhibition, QFRET primary screen. inhibition, % at 6.95 µM. AID 720648. 370,000 compounds, 0.83% hits. recombinant ADAM17, EDANS/DABCYL FRET peptide cleavage;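 active = inhibition above the mean of compounds lying between control limits plus 3 SD, set per campaign, cut at about 8.5% in these data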;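 also: 0% = DMSO-only wells as the low control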
# FAS TE block: blocks the thioesterase domain of human fatty acid synthase | P49327 | recombinant FAS-TE, OMFH fluorogenic substrate, fluorescence endpoint | 360,000 compounds, 0.67% hits | inhibition, % at 15 µM;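 active = compounds whose normalised, plate-corrected inhibition of enzyme fluorescence in the single-dose primary screen is 50% or more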;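 also: 0% = DMSO with enzyme and 100% = substrate without enzyme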
# HGIII-sPLA2 inh: Blocks human group III sPLA2 activity; Q9NZ20; QFRET BODIPY PC-A2 liposome hydrolysis, fluorescence; inhibition, % at 12.2 µM; 370,000 compounds, 0.56% hits; AID 743126;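 active = inhibition above mean plus 3 SD of compounds lying within the high and low control bounds, cut at about 19% in these data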;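 also: 0% = median of test compound wells and 100% = no enzyme DMSO wells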
# NR3A LBD binder: modulators (binders) of human NR3A ligand-binding domain; Tm shift relative to glycine control, % at 25 µM; AID 1259313; NR3A LBD differential scanning fluorimetry, Tm shift; 0% = protein alone, 100% = glycine-bound protein; 340,000 compounds, 2.5% hits;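 active = melting temperature shift of at least 10% of the positive control shift, at one fixed dose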
# The depositor's hits bear a star; i = inactive; . = no result given. Hits are enriched below; roughly 4.3% of the tested compounds scored in any of these assays.
SMILES,ADAM10 inh,ADAM17 inh,FAS TE block,HGIII-sPLA2 inh,NR3A LBD binder
Cc1cc(C)n2c(nc3ccccc32)c1C(=O)NN,-346.7,-114.1,-4.8,-5.7,0.0
C/C(=N/NS(=O)(=O)c1cc(C)ccc1C)c1c[nH]c2ccccc12,-12.0,-2.1,4.7,3.6,29.0*
Cc1cc(Cl)ccc1OCC(=O)N1CCCCC1,0.0,-2.8,-5.9,-1.7,1.4
CC(C)N1CC(O)=C(c2nc3ccccc3[nH]2)C1=N,0.0,-0.7,-7.7,9.3,5.4
O=C(COC(=O)c1ccc(CO)cc1)Nc1ccc(OC(F)F)cc1,0.4,-5.0,-0.2,1.4,16.2*
CN1CCc2c(sc(NC(=O)CS(=O)(=O)c3ccccc3)c2C(N)=O)C1,-16.5,-12.3,-8.1,-3.4,18.1*
Nc1ncnc2c1ncn2[C@@H]1O[C@H](CNC(=O)[C@@H](N)C2CCCCC2)[C@@H](O)[C@H]1O,1.8,-4.0,-10.3,13.1,15.4*
Oc1ccc(/C=C/c2ccc3cccc(O)c3n2)cc1Br,10.9,6.9,15.3,-1.3,29.8*
COc1ccc(NC(=O)c2ccc(NS(=O)(=O)c3cccc4cccnc34)cc2)cc1,2.0,0.1,3.4,-14.5,1.5
COc1ccc(C2CC(c3ccccc3)=NN2C(=O)COC(=O)c2cnc(Cl)c(Cl)c2)cc1 (configuration not stated),-6.0,2.7,25.4,0.2,-1.8
CN(C)c1ccc(NC(=O)Nc2csc3ccccc23)cc1,11.4,4.8,9.4,9.8,18.1*
COc1cccc(C=Nc2ccc(C)c(F)c2)c1O,-0.6,-1.4,-2.4,-3.3,13.0*
CSc1cccc(N2CC(C(=O)NCCC3=CCCCC3)CC2=O)c1 (configuration not stated),1.0,-0.1,14.5,-9.6,-1.6
Cc1[nH]c2ccccc2c1N=Nc1ccc(F)cc1,10.2,-2.9,36.4,4.7,24.6*
O=S1(=O)CC2c3ccccc3CN2CN1C1CCCC1 (configuration not stated),3.9,1.7,.,7.0,.
CC1CC(C)(C)NC(=S)N1CCCC(=O)Nc1ccc(Br)cc1 (configuration not stated),0.1,-3.2,-3.7,10.5,-0.8
CCC(=O)NC(c1cccs1)c1cc([N+](=O)[O-])c2cccnc2c1O (configuration not stated),15.1,3.0,1.3,18.9,-8.4
COC(=O)[C@]12C[C@H](CC(=O)N3CCCCC3)C(=O)N(Cc3ccccc3)C1=C[C@H](COCc1ccccc1)O[C@@H]2C,2.9,-2.4,.,-9.0,.
COc1ccccc1C1CCN(c2cc(O)ccc2[N+](=O)[O-])CC1,13.4,2.4,13.0,-34.5,12.8*
CC(=O)Nc1ccc(NC(=O)CCC(=O)OCC(=O)c2ccc(C)c([N+](=O)[O-])c2)cc1,-2.5,-1.4,1.4,-1.7,-36.2
CC(=O)NC(=S)Nc1ccc(-c2nc3ccc(C)cc3s2)cc1,-123.2,-45.1,-2.7,1.1,-2.9
O=C(CSc1nnc(NC(=O)c2ccco2)s1)Nc1cccc(F)c1,-5.9,0.1,-3.9,-3.7,27.8*
CC(=O)N1CCN(C2=NC(=O)N(c3ccc(Br)cc3)C(=O)C2)CC1,-6.9,-1.7,.,0.0,.
OC[C@@H]1[C@@H](c2ccccc2)C(c2cccc(Cl)c2)=NN1c1ccccc1,i,i,28.5,-5.1,25.6*
Cc1ccc(-n2c(SCC(=O)Nc3ccc(OCc4ccccc4)cc3)nnc2-c2cnccn2)cc1,6.3,3.6,.,11.8,.
SMILES,ADAM10 inh,ADAM17 inh,FAS TE block,HGIII-sPLA2 inh,NR3A LBD binder
O=C(O)c1ccccc1NS(=O)(=O)c1ccc(N/N=C/c2ccc(O)c(O)c2)c([N+](=O)[O-])c1,12.1,7.2,37.4,-42.3,16.5*
COc1cc(/C=N/NC(=O)c2c(C)nnn2-c2nonc2N)ccc1O,5.6,-2.8,-7.3,-2.4,13.5*
C=CCN1C(=O)[C@@H](CC(=O)NCCC(C)C)[C@]2(C(=O)OC)CCCCC=C12,2.8,3.7,.,3.8,.
O=C(c1ccccc1I)N1CCC(Oc2cccnc2)CC1,-6.5,0.0,.,-0.4,.
CC(Nc1nc2ncn(Cc3ccccc3)c2c(=O)[nH]1)C(=O)O (configuration not stated),-9.3,-4.0,-10.1,5.7,14.6*
O=C(NC(=S)Nc1nc(-c2ccccc2)cs1)c1cccnc1,4.5,-0.1,1.6,7.0,-23.9
Cc1c(NC(=O)C2CCCN(S(=O)(=O)c3ccc(Cl)s3)C2)c(=O)n(-c2ccccc2)n1C (configuration not stated),-15.3,-1.6,.,14.8,.
O=C(CCC1COc2ccccc2O1)Nc1ccc(Cl)cn1 (configuration not stated),5.6,-2.5,3.2,-2.2,12.3*
Cc1cc(C(=O)N/N=C/c2c[nH]c3ccccc23)cs1,1.4,-2.1,-7.3,-0.9,26.9*
CCN(CC)CCCN1CC(O)=C(c2nc3ccccc3s2)C1=N,-6.0,-0.5,-4.5,3.1,17.8*
CN(C(=O)[C@@H](Cc1ccccc1)NC(=O)[C@H]1O[C@@H](n2cnc3c(=O)[nH]c(N)nc32)[C@H](O)[C@@H]1O)C1CCCCC1,-10.3,-5.0,.,-0.8,.
CCOc1ccc(S(=O)(=O)N2CCOCC2)cc1NC(=O)CSCC(=O)Nc1ccc(C)cc1,-2.6,-6.7,2.4,-1.2,11.1*
CCCc1c(C(=O)N/N=C/C(C)=C/c2ccco2)nnn1-c1nonc1N,6.7,2.8,3.8,-3.9,15.7*
C[C@H]1C2CC(OC(=O)NCc3ccccc3)C(C2)[C@H]2CCCCN21 (some centres not stated),-15.4,-9.4,.,18.8,.
COc1ccccc1C(=O)N(CCN(C)C)c1nc2cc(C)cc(C)c2s1,1.1,-1.4,-2.0,-14.9,-1.3
Cc1ccc(NC(=O)COC(=O)C2CCN(c3ccc(C(F)(F)F)cn3)CC2)cc1C,3.3,2.4,26.6,-1.0,11.9*
Cc1ccn2c(C(=O)CSc3ccccc3Cl)c(C)nc2c1,4.7,-0.5,0.6,-6.5,13.6*
COC(=O)[C@]12C[C@H](CC(=O)NCC3CCCCC3)C(=O)N(Cc3ccco3)C1=C[C@H](COCc1ccccc1)O[C@@H]2C,-6.0,-0.9,.,2.7,.
CCN(CC)c1ccc(C=NNC(=O)Cc2cc(=O)[nH][nH]2)c(O)c1,-10.8,-1.9,.,-0.5,.
CC1CCN(S(=O)(=O)c2ccc(C(=O)Nc3ccccc3-c3nc4ccccc4[nH]3)cc2)CC1,16.8,1.2,41.6,-1.9,30.7*
CCOC(=O)c1ccc(-c2ccc(/C=N/NC(=O)CN(c3ccccc3Br)S(C)(=O)=O)o2)cc1,-23.1,-8.8,46.3,4.4,11.9*
Cc1ccc(N2C(=O)N3[C@H](c4ccc(F)cc4)[C@@H]4C(=O)N(C5CCCCC5)C(=O)[C@@H]4[C@]3(C)C2=O)cc1,.,.,17.9,.,-6.1
O=S1(=O)c2ccc(N3CCC[C@H]3CO)cc2O[C@H]2CCN1C2,-5.5,-7.0,.,-3.3,.
CCOc1ccccc1NC(=O)c1cc(C(=O)c2cc(Br)ccc2O)coc1=N,13.1,3.4,15.8,-27.0,24.9*
Cc1ccc2c(c1)-c1c(cnn1CC(=O)NCCc1ccc(Cl)cc1)CO2,-3.3,-2.1,.,2.7,.

# Compound activity from PubChem BioAssay.
